In PubChem BioAssay AID602143 (Vanderbilt Specialized Chemistry Center, 2011):
Values joined by “and” are separate entries in the source; they are usually repeats but may differ in a detail not shown here. Identical values can stand only once. A number with no mark means an inactive call. Active and inactive are the calls of the source. Cut-off read from the data, not from the text of the source: active = remaining activity below about 50%; inactive = the rest.

Molecular target: Phospholipase D2 (Homo sapiens) (UniProt O14939)
Assay: PLD2 inhibitors in cells, cell-based, HEK293, single concentration (AID 602143);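 note: tested at 200 nM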
Details: HEK293 cellular PLD2 activity, percent of control; stronger effect = lower value

Sequence of Phospholipase D2 (Homo sapiens) (O14939 whole entry, looked up): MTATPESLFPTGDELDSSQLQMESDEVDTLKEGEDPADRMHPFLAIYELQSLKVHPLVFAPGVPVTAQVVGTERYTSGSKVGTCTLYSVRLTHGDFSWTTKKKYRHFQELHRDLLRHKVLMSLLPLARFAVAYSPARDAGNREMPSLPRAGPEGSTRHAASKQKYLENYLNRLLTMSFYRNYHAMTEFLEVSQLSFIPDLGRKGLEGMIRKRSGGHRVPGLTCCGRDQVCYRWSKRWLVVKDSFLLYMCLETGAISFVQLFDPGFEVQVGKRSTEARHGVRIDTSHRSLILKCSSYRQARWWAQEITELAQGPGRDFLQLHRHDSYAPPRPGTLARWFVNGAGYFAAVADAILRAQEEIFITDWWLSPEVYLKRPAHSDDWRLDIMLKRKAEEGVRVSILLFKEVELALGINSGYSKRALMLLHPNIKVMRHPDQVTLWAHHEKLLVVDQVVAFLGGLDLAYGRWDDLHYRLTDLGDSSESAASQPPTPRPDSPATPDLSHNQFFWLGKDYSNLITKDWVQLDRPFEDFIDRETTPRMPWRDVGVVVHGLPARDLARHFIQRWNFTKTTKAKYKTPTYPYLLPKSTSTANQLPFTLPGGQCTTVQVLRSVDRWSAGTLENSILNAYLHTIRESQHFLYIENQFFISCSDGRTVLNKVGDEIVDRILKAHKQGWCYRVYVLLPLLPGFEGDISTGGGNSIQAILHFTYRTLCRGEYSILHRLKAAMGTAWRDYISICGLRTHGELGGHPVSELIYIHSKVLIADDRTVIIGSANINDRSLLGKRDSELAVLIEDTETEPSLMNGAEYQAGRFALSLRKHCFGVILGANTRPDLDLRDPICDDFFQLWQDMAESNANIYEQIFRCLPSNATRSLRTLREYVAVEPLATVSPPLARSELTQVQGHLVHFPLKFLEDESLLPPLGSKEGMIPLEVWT
Sequence of Phospholipase D2 (Homo sapiens) (O14939 whole entry, looked up): as above

| SMILES | remaining activity |
| --- | --- |
| O=C(NCCN1CCC2(CC1)C(=O)NCN2c1ccccc1)c1ccnnc1 | 101% |
| O=C1c2ccccc2C(=O)N1CCN1CCC2(CC1)C(=O)NCN2c1ccccc1 | 86.5% |
| CC(C)[C@@H](CN1CCC2(CC1)C(=O)NCN2c1ccccc1)NC(=O)c1cc2ccccc2[nH]1 | 25.8% (active) |
| O=C(NCCN1CCC2(CC1)C(=O)NCN2c1ccccc1)c1cscn1 | 76.2% |
| O=C(NCCN1CCC2(CC1)C(=O)NCN2c1ccc(Br)cc1)c1cc2cc(F)ccc2[nH]1 | 23.7% (active) |
| CN(CCN1CCC2(CC1)C(=O)NCN2c1ccccc1)C(=O)c1ccc2ccccc2c1 | 95.2% |
| CCCCCC(=O)NCCN1CCC2(CC1)C(=O)NCN2c1cccc(F)c1 | 80.7% |
| O=C(NCCN1CCC2(CC1)C(=O)NCN2c1ccc(F)cc1)c1ccc(F)cc1 | 46.9% (active) |
| O=C(NCCN1CCC2(CC1)C(=O)NCN2c1cccc(F)c1)c1ccc(Cl)cc1Cl | 92.4% |
| O=C(NCCN1CCC2(CC1)C(=O)NCN2c1ccccc1)c1cc2cccnc2s1 | 79.2% |
| O=C(NCCN1CCC2(CC1)C(=O)Oc1ccccc12)c1cnc2ccccc2c1 | 57.4% |
| Nc1cccc(Cl)c1C(=O)NCCN1CCC2(CC1)C(=O)NCN2c1ccccc1 | 100% |
| O=C(NCCN1CCC2(CC1)C(=O)NCN2c1ccccc1)c1ccc2c(c1)OCO2 | 90% |
| O=C(NCCN1CCC2(CC1)C(=O)NCN2c1ccc(F)c(F)c1)c1ccc2ccccc2c1 | 40.1% (active) |
| O=C(NCCN1CCC2(CC1)C(=O)NCN2c1cccc(Br)c1)c1ccc2ccccc2c1 | 47.8% (active) |
| O=C(NCCN1CCC2(CC1)C(=O)NCN2c1ccc(Cl)cc1)c1ccc2ccccc2c1 | 54.4% |
| O=C1c2ccccc2C(=O)N1CCCN1CCC2(CC1)C(=O)NCN2c1ccccc1 | 81% |
| CC(C)(C)C(=O)NCCN1CCC2(CC1)C(=O)NCN2c1cccc(F)c1 | 74.9% |

| SMILES | remaining activity |
| --- | --- |
| O=C(c1ccc2ccccc2c1)N1CC(N2CCC(n3c(=O)[nH]c4ccccc43)CC2)C1 | 64.3% |
| C[C@H](CN1CCC2(CC1)C(=O)NCN2c1ccccc1)NC(=O)c1ccc(F)cc1 | 81.7% |
| O=C(NCCN1CCC2(CC1)C(=O)NCN2c1ccc(F)cc1)c1ccc2cc(F)ccc2c1 | 61.1% |
| O=C(CCN1CCC2(CC1)C(=O)NCN2c1ccccc1)Nc1ccc(F)c(F)c1 | 147% |
| CC(C)[C@@H](CN1CCC2(CC1)C(=O)NCN2c1ccccc1)NC(=O)c1cc2cc(F)ccc2[nH]1 | 57.1% |
| O=C(NCCN1CCC2(CC1)C(=O)NCN2c1ccc(F)cc1)c1cc2ccccc2[nH]1 | 8.73% (active) |
| COc1ccc(CC(=O)NCCN2CCC3(CC2)C(=O)NCN3c2cccc(F)c2)cc1OC | 102% and 91.9% |
| O=C(NCCCCCCN1CCC2(CC1)C(=O)NCN2c1ccccc1)c1ccc2ccccc2c1 | 133% |
| O=C(NCCN1CCC2(CC1)C(=O)NCN2c1ccccc1)c1cnc2ccccc2c1 | 56.6% |
| O=C(c1cnc2ccccc2c1)N1CC(N2CCC(n3c(=O)[nH]c4ccccc43)CC2)C1 | 77.3% |
| O=C(NCCN1CCC2(CC1)C(=O)NCN2c1cccc(F)c1)c1ccc2c(c1)C(=O)OC2=O | 66.5% |
| C[C@@H](CN1CCC2(CC1)C(=O)NCN2c1ccc(F)c(F)c1)NC(=O)c1ccc(Cl)cc1 | 14.9% (active) |
| O=C(NCCN1CCC2(CC1)C(=O)NCN2c1ccc(F)cc1)c1cnc2ccccc2c1 | 24% (active) |
| O=C(NCCN1CCC2(CC1)C(=O)NCN2c1cccc(F)c1)C1CCCCC1 | 91% |
| O=C(C#Cc1ccccc1)NCCN1CCC2(CC1)C(=O)NCN2c1ccccc1 | 47.9% (active) |
| O=C(c1ccc(F)c(F)c1)N(CCN1CCC2(CC1)C(=O)NCN2c1cccc(F)c1)C(=O)c1ccc(F)c(F)c1 | 106% |
| O=C(NCCN1CCC2(CC1)C(=O)NCN2c1ccccc1)c1cc2ccccc2s1 | 10.3% (active) |
